# PubChem BioAssay (NCATS)
# Records with an inconclusive call do not appear. Where a call stands in place of a potency, no number is given. Values without a mark were called inactive. Calls of active or inactive are those of the source. The call rests on the fitted dose curve; in most records, active means well fitted curve in the direction sought with a large enough effect; inconclusive means small, poorly fitted or top-dose-only effect, or another doubt; inactive means no such curve, though single readings can be large; an effect the other way counts as inactive or inconclusive.
# How the values were obtained:
# [1] = qHTS for Inhibitors of Plasmodium falciparum (GB4) proliferation (AID 504315); further: nearly all actives have a fitted effect of over 50% in size; further: potency means the concentration at half of the fitted maximal effect
# How it was run: (§1)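 Erythrocytes infected with P. falciparum line (0.3% parasitemia, 2.5% hematocrit final) incubated with compounds 72 h at 37 °C, 5% CO2; SYBR Green lysis buffer added, fluorescence read next day. Normalized to 0.29 uM artemisinin and DMSO.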
# [2] = qHTS for Inhibitors of Plasmodium falciparum (7G8) proliferation (AID 504316); further: nearly all actives have a fitted effect of over 65% in size; further: potency means the concentration at half of the fitted maximal effect
# How it was run: as §1
# [3] = qHTS for Inhibitors of Plasmodium falciparum (CP250) proliferation (AID 504320); further: potency means the concentration at half of the fitted maximal effect
# How it was run: as §1
# [4] = qHTS for Inhibitors of Plasmodium falciparum (HB3) proliferation (AID 504318); further: potency means the concentration at half of the fitted maximal effect; nearly all actives have a fitted effect of over 60% in size
# How it was run: as §1
# [5] = qHTS for Inhibitors of Plasmodium falciparum (DD2) proliferation (AID 504314);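 further: parasite DNA measured by SYBR Green fluorescence after red cell lysis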
# How it was run: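 Fluorescence read-out (ex 485/em 535 nm) of SYBR Green-stained parasite DNA quantifies intraerythrocytic growth. Cultures at 0.3% parasitemia and 2.5% hematocrit were treated for 72 h; data normalized to DMSO and 0.29 uM artemisinin wells.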
smiles,measurement,setting,value
C[C@@H]1CC[C@H]2C(=O)N(Cc3cccc([N+](=O)[O-])c3)C[C@H](O)CN2[C@@H]1c1ccc(Br)cc1,Potency,[1],inactive
same,Potency,[2],inactive
same,Potency,[3],inactive
COC(=O)N1C2=C(c3ccccc3[C@@H]1CC(=O)Nc1ccc3ccc4cccc5ccc1c3c45)[C@@H]1C(=O)N(c3ccccc3)C(=O)[C@@H]1[C@H](C)C2,Potency,[1],1510 nM (active)
same,Potency,[2],1510 nM (active)
same,Potency,[4],2130 nM (active)
same,Potency,[3],1510 nM (active)
COC(=O)C1=C(C(=O)OC)[C@@H]2Nc3ccccc3[C@@]23C[C@@H](C(=O)OC)N(S(=O)(=O)c2ccc(OC)cc2)C3=N1,Potency,[5],inactive
same,Potency,[3],inactive
COc1ccc(-c2nc3c(c4c2C[C@H](c2ccccc2)OC4)CN(C(=O)Cc2cccs2)CC3)c(C)c1,Potency,[5],inactive
same,Potency,[3],inactive
COC(=O)C1=C(C(=O)OC)[C@@H]2Nc3ccccc3[C@@]23C[C@@H](C(=O)OC)N(S(=O)(=O)c2ccc(C#N)cc2)C3=N1,Potency,[5],inactive
same,Potency,[3],inactive
COC(=O)CCC(=O)OC1(C)C(=O)C=C2C=C(C3CC3)N(c3cccc(C#N)c3)C=C2C1=O (stereo unspecified),Potency,[5],inactive
same,Potency,[3],inactive
C#CCCOC(=O)N1C2=NC(C(=O)OC)=C(C(=O)OC)[C@@H]3N(C)c4ccc(OC)cc4[C@]23C[C@H]1C(=O)OC,Potency,[5],inactive
same,Potency,[3],inactive
COC(=O)C1=C(C(=O)OC)[C@@H]2N(Cc3ccccc3)c3ccccc3[C@@]23C[C@@H](C(=O)OC)N(S(=O)(=O)c2ccc(C)cc2)C3=N1,Potency,[1],1690 nM (active)
same,Potency,[2],1690 nM (active)
same,Potency,[4],1510 nM (active)
CCCCS(=O)(=O)N1C2=NC(C(=O)OC)=C(C(=O)OC)[C@@H]3N(C)c4ccccc4[C@]23C[C@H]1C(=O)OC,Potency,[5],inactive
same,Potency,[3],inactive
c1ccc(-c2nc(-c3cccc4ccccc34)c(Nc3ccc4ccccc4c3)o2)cc1,Potency,[2],1510 nM (active)
same,Potency,[4],1510 nM (active)
COc1ccc(CN2C=C3C(=O)C(C)(OC(=O)CCc4ccccc4)C(=O)C=C3C=C2c2ccc(C#N)cc2)cc1 (stereo unspecified),Potency,[1],inactive
same,Potency,[3],inactive
